According to PubChem BioAssay (NCATS):
Where “and” joins values, the source holds several entries; their conditions need not be identical. Identical values can stand only once. Results filed as inconclusive are left out. A call without a number means that no potency is given here. Some structures have more than one record in an assay (separate samples or runs), and their calls can disagree. Calls of active or inactive are those of the source. Calls follow the shape of the dose curve; as a rule, active = well fitted inhibition curve with a large enough effect; inconclusive = small, poorly fitted or top-dose-only effect; inactive = flat fitted curve, though single readings scatter.

Legend:
[1] = system: CRL-7250; experiment: Cytotoxic Profiling of Annotated Libraries Using Quantitative High-Throughput Screening (AID 1296008); conditions: Five cell lines viability, CellTiter-Glo ATP luminescence, 48-72 h; max response: hits give low values
Procedure, shortened: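 Cytotoxicity was measured as CellTiter-Glo ATP luminescence, read after 10 min at room temperature. Compound treatment of the cells lasted 48 or 72 hr at 37 degrees Celsius in a qHTS format.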

[2] = system: PC15; experiment: qHTS profiling for inhibitors of Plasmodium falciparum proliferation (AID 504749); conditions: P. falciparum in erythrocytes, SYBR Green DNA, 72 h; series mostly up to 28.7 µM
Procedure, shortened: (§1)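 SYBR Green fluorescence of parasite DNA, read after lysis and overnight dark incubation, measured growth over 72 h in erythrocyte culture at 0.3% parasitemia and 2.5% hematocrit. Data normalised to DMSO and 0.29 uM artemisinin, with plate-drift correction.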

[3] = system: PC49; experiment: as above; conditions: P. falciparum in erythrocytes, SYBR Green DNA, 72 h; series mostly up to 28.7 µM
Procedure, shortened: as §1

[4] = system: SC27B; experiment: as above; conditions: P. falciparum in erythrocytes, SYBR Green DNA, 72 h; series mostly up to 28.7 µM
Procedure, shortened: as §1

[5] = system: PAD; experiment: as above; conditions: P. falciparum in erythrocytes, SYBR Green DNA, 72 h; series mostly up to 28.7 µM
Procedure, shortened: as §1

[6] = system: TAB109; experiment: as above; conditions: P. falciparum in erythrocytes, SYBR Green DNA, 72 h; series mostly up to 28.7 µM
Procedure, shortened: as §1

[7] = system: TAB113; experiment: as above; conditions: P. falciparum in erythrocytes, SYBR Green DNA, 72 h; series mostly up to 28.7 µM
Procedure, shortened: as §1

[8] = system: TAB165; experiment: as above; conditions: P. falciparum in erythrocytes, SYBR Green DNA, 72 h; series mostly up to 28.7 µM
Procedure, shortened: as §1

[9] = system: PC26; experiment: as above; conditions: P. falciparum in erythrocytes, SYBR Green DNA, 72 h; series mostly up to 28.7 µM
Procedure, shortened: as §1

[10] = system: W2; experiment: as above; conditions: P. falciparum in erythrocytes, SYBR Green DNA, 72 h; series mostly up to 28.7 µM
Procedure, shortened: as §1
Also: nearly all actives have a fitted effect of over 60% in size.
Potency is read from the fitted curve at half-maximal effect.

Structure (SMILES)	max response [1]	outcome [2]	outcome [3]	Potency [4]	outcome [5]	outcome [6]	Potency [7]	Potency [8]	outcome [1]	Potency [9]	Potency [10]	Potency [1]
COc1ccc2c3c1OC1C[C@@H](O)C=C[C@@]31CCN(C)C2 (stereo not given in full)	-0.2% (inactive)	–	–	–	–	–	–	–	–	–	–	–
COC1CCC(N(C(=O)C2CCC(C)CC2)c2cc(C3=CCCCC3)sc2C(=O)O)CC1 (stereo not given)	-4.75% (inactive)	–	–	–	–	–	–	–	–	–	–	–
COC(=O)C1=CO[C@@H](O)[C@@H]2C(CO)=CC[C@@H]12	0.508% (inactive)	–	–	–	–	–	–	–	–	–	–	–
COc1cccc(-c2cc(=O)c3ccccc3o2)c1N	-6.48% (inactive)	–	–	–	–	–	–	–	–	–	–	–
CCCCCNC(=O)N1CCC(CN(Cc2ccc(Cl)cc2)Cc2ccc([N+](=O)[O-])s2)C1 (stereo not given)	-21% (inactive)	–	–	–	–	–	–	–	–	–	–	–
CC(=O)O[C@]1(C(C)=O)CC[C@H]2[C@@H]3C=C(Cl)C4=CC(=O)[C@@H]5C[C@@H]5[C@]4(C)[C@H]3CC[C@@]21C	-14.7% (inactive) and -0.0221% (inactive)	inactive	inactive	inactive	–	–	–	–	–	–	–	–
Clc1ccc(Cn2c(CN3CCCC3)nc3ccccc32)cc1	-0.466% (inactive)	inactive	inactive	inactive	inactive	inactive	inactive	inactive	inactive	–	–	–
CCN(CC)CCOC(=O)c1ccc(N)cc1	-12% (inactive)	inactive	inactive	inactive	inactive	inactive	inactive	inactive	–	inactive	inactive	–
CC(=O)N[C@@H](CS)C(=O)O	-25.8% (inactive)	inactive	inactive	inactive	inactive	inactive	inactive	inactive	–	inactive	inactive	–
C[N+](C)(C)CCCCCC[N+](C)(C)C	-5.15% (inactive)	inactive	inactive	inactive	inactive	inactive	inactive	inactive	–	inactive	inactive	–
Cc1cccc(C)c1OCC(C)N (stereo not given)	–	inactive	–	inactive	inactive	inactive	inactive	–	inactive	inactive	6.01 µM (active)	–
CCN(CC)C(=O)c1ccc(O)c(OC)c1	-9.2% (inactive)	inactive	inactive	inactive	inactive	inactive	inactive	inactive	–	inactive	inactive	–
COCCCCC(=NOCCN)c1ccc(C(F)(F)F)cc1	–	–	–	–	–	–	–	–	–	6.75 µM (active)	2.69 µM (active)	–
COc1ccc2c(Oc3ccc(NC(=O)c4c(C)n(CC(C)(C)O)n(-c5ccccc5)c4=O)nc3)ccnc2c1	-5.8% (inactive)	–	–	–	–	–	–	–	–	–	–	18.4 µM (active)
CCN(CC)CCNC(=O)c1ccc(N)cc1	–	inactive	inactive	inactive	inactive	inactive	inactive	inactive	inactive	inactive	inactive	–
CC(=O)c1ccc(S(=O)(=O)NC(=O)NC2CCCCC2)cc1	-4.5% (inactive)	inactive	inactive	inactive	inactive	–	inactive	inactive	–	inactive	inactive	–
CCOC(=O)O[C@]1(C(=O)OCCl)CC[C@@H]2[C@H]3CCC4=CC(=O)C=C[C@]4(C)[C@@H]3[C@@H](O)C[C@@]21C	–	inactive	inactive	inactive	inactive	inactive	inactive	inactive	inactive	inactive	–	–
NC(N)=Nc1nc(CSCC/C(N)=N/S(N)(=O)=O)cs1	-7.89% (inactive)	inactive	inactive	inactive	inactive	inactive	inactive	inactive	–	inactive	inactive	–
Cc1cnc(C(=O)O)c[n+]1[O-]	4.3% (inactive)	inactive	inactive	inactive	inactive	inactive	inactive	inactive	–	inactive	inactive	–
CCCCCN(C)CCC(O)(P(=O)(O)O)P(=O)(O)O	–	inactive	inactive	inactive	inactive	inactive	–	inactive	–	inactive	inactive	–

Structure (SMILES)	max response [1]	outcome [2]	outcome [3]	Potency [4]	outcome [5]	outcome [6]	Potency [7]	Potency [8]	outcome [1]	Potency [9]	Potency [10]	Potency [1]
O=C1NC(=O)C(c2ccccc2)(c2ccccc2)N1	–	inactive	inactive	inactive	inactive	inactive	inactive	inactive	inactive	inactive	inactive	–
O=C(O)Cc1cccc2ccccc12	–	inactive	inactive	inactive	inactive	inactive	inactive	inactive	inactive	inactive	inactive	–
CC/C(=C(\c1ccccc1)c1ccc(OCCN(C)C)cc1)c1ccccc1	-3.24% (inactive)	–	inactive	–	inactive	–	–	–	–	–	13.5 µM (active)	–
O=C(NCCN1CCOCC1)c1ccc(Cl)cc1	0.679% (inactive)	inactive	inactive	inactive	inactive	inactive	inactive	inactive	–	inactive	inactive	–
O=C(O)c1c(Cl)c(Cl)c(Cl)c(Cl)c1-c1c2cc(I)c(=O)c(I)c-2oc2c(I)c(O)c(I)cc12	-20.2% (inactive)	inactive	inactive	inactive	inactive	inactive	inactive	inactive	–	inactive	inactive	–
CCCCC1C(=O)N(c2ccccc2)N(c2ccccc2)C1=O	-3.59% (inactive)	inactive	inactive	inactive	–	–	inactive	–	–	–	–	–
O=C1Nc2ccc(Cl)cc2C(C#CC2CC2)(C(F)(F)F)O1 (stereo not given)	-18.6% (inactive)	–	inactive	inactive	–	inactive	inactive	–	–	–	inactive	–
COc1ccc(Cc2nccc3cc(OC)c(OC)cc23)cc1OC	–	inactive	inactive	inactive	inactive	inactive	inactive	inactive	–	–	inactive	–
CC1(C)O[C@H]2C[C@@H]3[C@H]4CCC5=CC(=O)C=C[C@]5(C)[C@@]4(F)[C@@H](O)C[C@]3(C)[C@]2(C(=O)CO)O1	-11.3% (inactive)	inactive	inactive	inactive	–	inactive	inactive	inactive	–	inactive	–	–
CN(C)CCC(c1ccccc1)c1ccccn1 (stereo not given)	-4.39% (inactive)	inactive	–	inactive	inactive	–	inactive	inactive	–	–	4.26 µM (active)	–
C[C@@H](O)[C@H]1C(=O)N2C(C(=O)O)=C(S[C@@H]3CN[C@H](C(=O)N(C)C)C3)[C@H](C)[C@H]12	3.74% (inactive)	inactive	inactive	inactive	inactive	inactive	inactive	inactive	inactive	inactive	inactive	–
COc1ccccc1N1CCN(CCCNc2cc(=O)n(C)c(=O)n2C)CC1	-0.41% (inactive)	inactive	inactive	inactive	inactive	inactive	inactive	inactive	inactive	inactive	inactive	–
O=c1[nH]cnc2c1ncn2[C@H]1CC[C@@H](CO)O1	–	inactive	inactive	inactive	inactive	inactive	–	–	–	inactive	13.5 µM (active)	–
O=C(O)c1cc(-c2ccccc2)nc2ccccc12	-0.325% (inactive) and 3.3% (inactive) and 1.79% (inactive)	inactive	inactive	inactive	inactive	inactive	inactive	inactive	–	inactive	inactive	–
CC1=C(/C=C/C(C)=C/C=C/C(C)=C/C(=O)Nc2ccc(O)cc2)C(C)(C)CCC1	–	–	–	10 µM (active)	–	–	11.2 µM (active)	10 µM (active)	–	12 µM (active)	5.36 µM (active)	16.8 µM (active)
CCCNC(=O)NS(=O)(=O)c1ccc(Cl)cc1	-0.307% (inactive)	inactive	inactive	inactive	inactive	inactive	inactive	inactive	inactive	inactive	inactive	–
CCN1CCC[C@H]1CNC(=O)c1cc(S(N)(=O)=O)ccc1OC	-0.0938% (inactive) and -2.14% (inactive)	inactive	inactive	inactive	inactive	inactive	inactive	inactive	–	inactive	inactive	–
NCCS	-9.34% (inactive)	inactive	inactive	inactive	inactive	inactive	inactive	inactive	–	inactive	inactive	–
CC(=O)CCCCn1c(=O)c2c(ncn2C)n(C)c1=O	-2.71% (inactive) and -0.425% (inactive)	inactive	inactive	inactive	inactive	inactive	inactive	inactive	–	inactive	inactive	–
O=C1NCC2(CCN(CCc3ccccc3)CC2)O1	–	inactive	inactive	inactive	inactive	inactive	inactive	inactive	inactive	inactive	inactive	–
